From paper doi:10.1101/2024.03.05.583629 come the findings set out here.

In the assay the target is pT7_6His-AlfaTag-HOXD13 (human, UniProt P35453 263-343). Kind of assay: PADIT-seq. Particulars: dsDNA, one strand shown.
pT7_6His-AlfaTag-HOXD13, sequence (P35453 263-343): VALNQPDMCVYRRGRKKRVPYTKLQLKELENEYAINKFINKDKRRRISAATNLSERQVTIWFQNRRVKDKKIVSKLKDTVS
Take “CTCGAGGATATCAAGATCTGGCCTCGGCTTTTTACGCGGAACCTCTAGCTAGCCGACTCACTATAGGGATAATCGCCCTGAGCAAAGACC”: the binding signal is 2.08 ± 0.0867 log2FC.

“CTCGAGGATATCAAGATCTGGCCTCGGCATTTTAGTCGGAACCTCTAGCTAGCCGACTCACTATAGGGATAATCGCCCTGAGCAAAGACC” displayed a binding signal of -0.427 ± 0.127 log2FC.

Consider “CTCGAGGATATCAAGATCTGGCCTCGGCCGAGTAAAAGGAACCTCTAGCTAGCCGACTCACTATAGGGATAATCGCCCTGAGCAAAGACC”, for which the binding signal came to 0.186 ± 0.114 log2FC.

In the case of “CTCGAGGATATCAAGATCTGGCCTCGGCCGCCCAGAAGGAACCTCTAGCTAGCCGACTCACTATAGGGATAATCGCCCTGAGCAAAGACC”, the binding signal was -1.09 ± 0.133 log2FC.

“CTCGAGGATATCAAGATCTGGCCTCGGCCAGCTAAAAGGAACCTCTAGCTAGCCGACTCACTATAGGGATAATCGCCCTGAGCAAAGACC” yielded a binding signal of -0.419 ± 0.146 log2FC.

Regarding “CTCGAGGATATCAAGATCTGGCCTCGGCTAGATAAAAGGAACCTCTAGCTAGCCGACTCACTATAGGGATAATCGCCCTGAGCAAAGACC”, the binding signal came to 0.188 ± 0.107 log2FC.

On to “CTCGAGGATATCAAGATCTGGCCTCGGCGACTTAAAAGGAACCTCTAGCTAGCCGACTCACTATAGGGATAATCGCCCTGAGCAAAGACC”, for which the binding signal was determined as 0.297 ± 0.0744 log2FC.

On to “CTCGAGGATATCAAGATCTGGCCTCGGCCTATTAAAAGGAACCTCTAGCTAGCCGACTCACTATAGGGATAATCGCCCTGAGCAAAGACC”, for which the binding signal came out at 3.05 ± 0.0763 log2FC.

Turning to “CTCGAGGATATCAAGATCTGGCCTCGGCTTTTTATTGGGAACCTCTAGCTAGCCGACTCACTATAGGGATAATCGCCCTGAGCAAAGACC”, the binding signal came to 3.26 ± 0.0862 log2FC.

In turn, “CTCGAGGATATCAAGATCTGGCCTCGGCCGACTAAAAGGAACCTCTAGCTAGCCGACTCACTATAGGGATAATCGCCCTGAGCAAAGACC” displayed a binding signal of -0.753 ± 0.121 log2FC.

In turn, “CTCGAGGATATCAAGATCTGGCCTCGGCCAATTAAAAGGAACCTCTAGCTAGCCGACTCACTATAGGGATAATCGCCCTGAGCAAAGACC” came in with a binding signal of 2.77 ± 0.0792 log2FC.

For “CTCGAGGATATCAAGATCTGGCCTCGGCGTTTTAATAGGAACCTCTAGCTAGCCGACTCACTATAGGGATAATCGCCCTGAGCAAAGACC”, the binding signal was found to be 2.63 ± 0.0918 log2FC.

Consider “CTCGAGGATATCAAGATCTGGCCTCGGCAACTGGGCGGGAACCTCTAGCTAGCCGACTCACTATAGGGATAATCGCCCTGAGCAAAGACC”, for which the binding signal was -0.923 ± 0.12 log2FC.

“CTCGAGGATATCAAGATCTGGCCTCGGCATTTTATGTGGAACCTCTAGCTAGCCGACTCACTATAGGGATAATCGCCCTGAGCAAAGACC”: the binding signal came to 2.99 ± 0.0772 log2FC.

“CTCGAGGATATCAAGATCTGGCCTCGGCTTTTTACGAGGAACCTCTAGCTAGCCGACTCACTATAGGGATAATCGCCCTGAGCAAAGACC” returned a binding signal of 3.37 ± 0.0866 log2FC.

“CTCGAGGATATCAAGATCTGGCCTCGGCTGGTTAAAAGGAACCTCTAGCTAGCCGACTCACTATAGGGATAATCGCCCTGAGCAAAGACC” gave a binding signal of 1.48 ± 0.0798 log2FC.

Regarding “CTCGAGGATATCAAGATCTGGCCTCGGCATTTTAAATGGAACCTCTAGCTAGCCGACTCACTATAGGGATAATCGCCCTGAGCAAAGACC”, the binding signal stood at 1.82 ± 0.0848 log2FC.

“CTCGAGGATATCAAGATCTGGCCTCGGCTTTTTAGGTGGAACCTCTAGCTAGCCGACTCACTATAGGGATAATCGCCCTGAGCAAAGACC” had a binding signal of -0.0749 ± 0.107 log2FC.
